# From PubChem BioAssay (Tox21)
# Records with an inconclusive call do not appear. A call without a number means that no potency is given here. The source made the active and inactive calls. Unless noted, the call rests on the fitted dose curve; in most records, active means well fitted curve in the direction sought with a large enough effect in the repeat runs; inconclusive means weak or mixed curves; inactive means no such curve, though single readings can be large; an effect the other way counts as inactive or inconclusive.
# Columns and labels:
# [1] = qHTS assay for small molecules that induce genotoxicity in human embryonic kidney cells expressing luciferase-tagged ATAD5 (AID 651632); further: nearly all actives have a fitted effect of over 15% in size
# Outline: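 Genotoxicity read-out via ATAD5-luciferase: HEK293T cells, 16 hr compound incubation at 37C, Amplite detection.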
# [2] = qHTS assay for small molecule agonists of the p53 signaling pathway - cell viability (AID 651633; calls by dose curve; further: nearly all actives have a fitted effect of over 30% in size; further: potency means the concentration at half of the fitted maximal effect)
# Outline: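 p53RE-bla cells were treated with compound for 16 hours at 37 C. Cytotoxicity was then measured as CellTiter-Glo luminescence after 30 min at room temperature.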
# [3] = qHTS assay to test for compound auto fluorescence at 590 nm (red) in HepG2 cells (AID 720674)
# Outline: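 Fluorescence at 590 nm emission following 540 nm excitation was recorded from HepG2 wells one hour after compound transfer, with DMSO-only wells as vehicle and Rose Bengal sodium equivalency as the scale.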
# [4] = qHTS assay to test for compound auto fluorescence at 535 nm (green) in HepG2 cells (AID 720675)
# [5] = qHTS assay to test for compound auto fluorescence at 460 nm (blue) in HEK293 cells (AID 720678); further: potency means the concentration at half of the fitted maximal effect
# Outline: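 Measured: blue fluorescence (Ex 405/Em 460 nm) of compound-treated HEK293 cells, incubated overnight at 37C with 5% CO2 and scaled to triamterene equivalents.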
# [6] = qHTS assay to test for compound auto fluorescence at 590 nm (red) in HEK293 cells (AID 720679)
# Outline: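 Using HEK293 cells at 2,000 per well, the screen added 23 nL of each compound after cell attachment and incubated overnight (37C, 5% CO2). The plate reader then captured red-label fluorescence, Ex/Em 540/590nm.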
# [7] = qHTS assay to test for compound auto fluorescence at 535 nm (green) in HEK293 cells (AID 720680)
# [8] = qHTS assay to test for compound auto fluorescence at 460 nm (blue) in HEK293 cell free culture (AID 720681); further: potency means the concentration at half of the fitted maximal effect
# Outline: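 Compounds were added to cell-free DMEM with 10% FBS and fluorescence read directly. The blue channel used 405 nm excitation and 460 nm emission, with triamterene as the reference fluorophore.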
# [9] = qHTS assay to test for compound auto fluorescence at 535 nm (green) in HEK293 cell free culture (AID 720682)
# Outline: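 DMEM + 10% FBS, cell-free; cpd or DMSO pinned in; Ex485/Em535 read; output as fluorescein-equivalent signal.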
# [10] = qHTS assay to test for compound auto fluorescence at 590 nm (red) in HEK293 cell free culture (AID 720683)
# Outline: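 Cell-free wells of DMEM with 10% FBS received compound, and intrinsic fluorescence was read at excitation/emission 540/590 nm. Values expressed as equivalence to Rose Bengal sodium.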
# [11] = qHTS assay to test for compound auto fluorescence at 590 nm (red) in HepG2 cell free culture (AID 720684)
# Outline: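 Compounds are added to culture medium (MEM, 10% FBS) lacking cells, then fluorescence is read at excitation 540 nm, emission 590 nm, with Rose Bengal sodium as the equivalency standard.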
# [12] = qHTS assay to test for compound auto fluorescence at 460 nm (blue) in HepG2 cell free culture (AID 720685); further: potency means the concentration at half of the fitted maximal effect
# Outline: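 Compound (23 nL) or DMSO pinned into cell-free MEM with 10% FBS; blue fluorescence read at 405/460 nm excitation/emission, expressed as auto-fluorescence equivalency to triamterene.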
# [13] = qHTS assay to test for compound auto fluorescence at 535 nm (green) in HepG2 cell free culture (AID 720686)
# [14] = qHTS assay for small molecules that induce genotoxicity in human embryonic kidney cells expressing luciferase-tagged ATAD5 - cell viability (AID 651634; calls by dose curve; further: nearly all actives have a fitted effect of over 25% in size; further: potency means the concentration at half of the fitted maximal effect)
# Outline: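 Live-cell protease activity (CellTiter-Fluor, fluorescence) indicates viability. HEK293T cells with luciferase-tagged ATAD5; 15.5 hr compound treatment at 37C.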
# [15] = qHTS assay for small molecule disruptors of the mitochondrial membrane potential - cell viability (AID 720634; calls by dose curve; further: nearly all actives have a fitted effect of over 20% in size; further: potency means the concentration at half of the fitted maximal effect)
# Outline: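 Human hepatoma HepG2 cells were treated for 1 hr with test chemicals, then given m-MPI dye and CellTiter-Glo. Cell viability reflects luminescence proportional to cellular ATP.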
# [16] = qHTS assay to test for compound auto fluorescence at 460 nm (blue) in HepG2 cells (AID 720687); further: potency means the concentration at half of the fitted maximal effect
# Outline: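 HepG2 cells in MEM with 10% FBS, attached overnight at 37 C, were exposed to compound or DMSO for 1 hr at 37 C, 5% CO2. Blue fluorescence was read at 405/460 nm, with triamterene as reference fluorophore.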
# [17] = target: Glucocorticoid receptor (Homo sapiens) (UniProt P04150); test: qHTS assay to identify small molecule agonists of the glucocorticoid receptor (GR) signaling pathway (AID 720691; active means well fitted activation curve with a large enough effect in the signal ratio in the repeat runs, not every such curve was filed as active; the % refers to the signal ratio); details: GR-bla HeLa, beta-lactamase reporter ratio, 18 h; activation: at 62.4 µM (top of the series)
# Sequence of Glucocorticoid receptor (Homo sapiens) (P04150 whole entry, looked up): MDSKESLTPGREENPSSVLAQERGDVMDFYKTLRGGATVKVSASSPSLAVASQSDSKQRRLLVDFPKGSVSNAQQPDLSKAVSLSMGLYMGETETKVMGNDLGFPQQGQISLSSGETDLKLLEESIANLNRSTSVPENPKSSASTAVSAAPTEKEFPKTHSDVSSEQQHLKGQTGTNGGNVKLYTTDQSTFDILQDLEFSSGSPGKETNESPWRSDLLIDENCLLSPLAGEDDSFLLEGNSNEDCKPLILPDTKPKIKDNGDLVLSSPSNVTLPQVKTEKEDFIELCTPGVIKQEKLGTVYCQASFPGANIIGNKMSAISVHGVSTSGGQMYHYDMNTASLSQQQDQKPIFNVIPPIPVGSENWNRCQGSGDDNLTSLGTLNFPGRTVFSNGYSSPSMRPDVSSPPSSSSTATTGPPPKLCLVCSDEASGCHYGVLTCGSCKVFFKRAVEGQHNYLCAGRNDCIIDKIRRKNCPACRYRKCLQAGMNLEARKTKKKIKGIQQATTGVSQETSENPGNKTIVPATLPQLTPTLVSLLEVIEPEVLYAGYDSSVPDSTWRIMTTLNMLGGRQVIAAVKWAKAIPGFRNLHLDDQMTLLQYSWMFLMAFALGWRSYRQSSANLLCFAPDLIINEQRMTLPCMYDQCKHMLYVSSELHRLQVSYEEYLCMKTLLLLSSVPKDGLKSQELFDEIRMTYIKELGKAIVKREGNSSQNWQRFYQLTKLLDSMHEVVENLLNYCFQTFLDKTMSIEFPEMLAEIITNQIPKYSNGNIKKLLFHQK
# Outline: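 Beta-lactamase reporter activity, read as fluorescence intensity, was measured in GR-bla HeLa cells exposed to compounds for 18 h at 37 C and then loaded with LiveBLAzer B/G FRET substrate for 2 h at room temperature.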
# [18] = qHTS assay for small molecule disruptors of the mitochondrial membrane potential (AID 720635); further: potency means the concentration at half of the fitted maximal effect
# Outline: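 HepG2 cells exposed to compound 1 hr at 37C, then Mito-MPS dye 30 min. Ratio read of aggregate (540/590 nm) versus monomer (490/535 nm) fluorescence.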
# [19] = target: Glucocorticoid receptor (Homo sapiens) (UniProt P04150); test: qHTS assay to identify small molecule antagonists of the glucocorticoid receptor (GR) signaling pathway (AID 720692; active means well fitted inhibition curve with a large enough effect in the signal ratio in the repeat runs, not every such curve was filed as active; the % refers to the signal ratio; further: potency means the concentration at half of the fitted maximal effect)
# Outline: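 Fluorescence from cleaved LiveBLAzer B/G FRET substrate reports GRE-driven beta-lactamase in HeLa cells; compounds are tested against 5 nM dexamethasone (final) over 18 h at 37 C, substrate incubation 2 h at room temperature.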
# Tags describe the fitted curve by direction and shape or compound fluorescence and quenching.
Structure (SMILES),Potency [1],Potency [2],outcome [3],Potency [4],Potency [5],outcome [6],outcome [7],Potency [8],outcome [9],outcome [10],outcome [11],Potency [12],Potency [13],Potency [14],Potency [15],Potency [16],Potency [17],Potency [18],Potency [19]
CN(C[C@@H](CC[N+]12CCC(C3CCCCC3)(CC1)CC2)c1ccc(Cl)c(Cl)c1)C(=O)c1cc(C(F)(F)F)cc(C(F)(F)F)c1,inactive,27.3 µM (active),inactive,inactive,inactive,inactive,inactive,inactive,inactive,inactive,inactive,inactive,inactive,,,,,,
N[C@@H](Cc1ccc(O)c(O)c1)C(=O)O,inactive,inactive,inactive,inactive,inactive,inactive,inactive,inactive,inactive,inactive,inactive,inactive,inactive,inactive,inactive,inactive,inactive,,
CCCCC/C=C\C=C\C(=O)OCC,inactive,56.8 µM (active),inactive,inactive,inactive,inactive,inactive,inactive,inactive,inactive,inactive,inactive,inactive,,inactive,inactive,inactive,71.5 µM (active),45.5 µM (active)
Cc1cc(-c2ccc(N=Nc3ccc4c(S(=O)(=O)O)cc(S(=O)(=O)O)c(N)c4c3O)c(C)c2)ccc1N=Nc1ccc2c(S(=O)(=O)O)cc(S(=O)(=O)O)c(N)c2c1O,inactive,inactive,inactive,inactive,inactive,,inactive,inactive,inactive,inactive,inactive,inactive,inactive,13.3 µM (active),inactive,inactive,inactive,,inactive
CCC(NC(C)C)C(O)c1ccc(O)c(O)c1 (centres undefined),inactive,inactive,,inactive,inactive,inactive,inactive,inactive,inactive,inactive,inactive,inactive,,inactive,inactive,inactive,,inactive,
Nc1c(CC(=O)O)cccc1C(=O)c1ccccc1,inactive,inactive,,inactive,inactive,inactive,inactive,inactive,inactive,inactive,inactive,inactive,inactive,inactive,inactive,inactive,inactive,inactive,inactive
Oc1ccc(Cl)cc1C1CCCC1,inactive,inactive,inactive,inactive,inactive,inactive,,inactive,inactive,inactive,inactive,inactive,inactive,inactive,,,,3.86 µM (active),
CC(=O)N[C@@H](C=O)[C@H](O)[C@H](O)[C@@H](O)CO,inactive,inactive,inactive,inactive,inactive,inactive,inactive,inactive,,inactive,inactive,inactive,inactive,,inactive,inactive,,,
CN1CCN(CCCN2c3ccccc3Sc3ccc(Cl)cc32)CC1,inactive,29.8 µM (active),inactive,inactive,inactive,inactive,inactive,inactive,inactive,inactive,inactive,inactive,inactive,,,,,,
CC[C@H]1OC(=O)C[C@@H](O)[C@H](C)[C@@H](O[C@@H]2O[C@H](C)[C@@H](O)[C@H](N(C)C)[C@H]2O)[C@@H](CCN2C[C@H](C)C[C@H](C)C2)C[C@@H](C)C(=O)/C=C/C(C)=C/[C@@H]1CO[C@@H]1O[C@H](C)[C@@H](O)[C@@H](OC)[C@H]1OC,inactive,inactive,,inactive,inactive,inactive,,inactive,inactive,inactive,inactive,inactive,inactive,inactive,inactive,inactive,inactive,inactive,
CCSCC,inactive,inactive,inactive,inactive,inactive,inactive,inactive,inactive,,inactive,inactive,inactive,inactive,inactive,inactive,inactive,inactive,,inactive
N[C@H](CO)C(=O)O,inactive,inactive,inactive,inactive,inactive,inactive,,inactive,inactive,inactive,inactive,inactive,inactive,,inactive,inactive,inactive,,
C[C@@H]1C(=O)NC2=Nc3cccc(Cl)c3CN21,inactive,inactive,inactive,inactive,inactive,inactive,inactive,inactive,inactive,inactive,inactive,inactive,inactive,inactive,inactive,inactive,inactive,,
c1ccc2occc2c1,inactive,inactive,inactive,inactive,inactive,inactive,inactive,inactive,inactive,inactive,inactive,inactive,inactive,inactive,inactive,inactive,,,
CN(C)CCOc1ccc(/C(=C(/CCCl)c2ccccc2)c2ccccc2)cc1,inactive,57.2 µM (active),inactive,inactive,inactive,inactive,inactive,inactive,,inactive,inactive,inactive,inactive,inactive,inactive,inactive,,,
N=C(N)c1ccc(/C=C/c2ccc(C(=N)N)cc2O)cc1,inactive,inactive,inactive,inactive,inactive,inactive,inactive,inactive,inactive,inactive,inactive,inactive,inactive,,inactive,,,1.97 µM (active),
Cc1cc(F)ccc1-c1cc(N2CC[C@@H](O)[C@H]2CO)ncc1N(C)C(=O)C(C)(C)c1cc(C(F)(F)F)cc(C(F)(F)F)c1,inactive,19 µM (active),inactive,inactive,inactive,inactive,inactive,inactive,inactive,inactive,inactive,inactive,inactive,47.8 µM (active),,inactive,,21.4 µM (active),
O=C(Nc1ccccc1)c1cc(Cl)ccc1O,inactive,17.2 µM (active),inactive,inactive,inactive,inactive,inactive,inactive,inactive,inactive,inactive,inactive,inactive,,1.93 µM (active),,inactive,0.386 µM (active),
COc1cc2c(c(OC)c1OC)-c1c(cc3c(c1OC)OCO3)C[C@@H](C)[C@](C)(O)C2,inactive,inactive,inactive,inactive,inactive,,,inactive,inactive,inactive,inactive,inactive,inactive,,inactive,inactive,inactive,inactive,inactive
CC(Cc1ccc(O)c(O)c1)C(C)Cc1ccc(O)c(O)c1 (centres undefined),inactive,,inactive,inactive,inactive,inactive,inactive,inactive,,inactive,inactive,inactive,inactive,inactive,inactive,inactive,,13.7 µM (active),
Clc1nc(C(Cl)(Cl)Cl)c(Cl)c(Cl)c1Cl,,,inactive,inactive,inactive,,inactive,inactive,,inactive,inactive,inactive,,48.6 µM (active),inactive,inactive,,,
CCCCCCCC/C=C\CCCCCCCC(=O)N(CCO)CCO,inactive,,inactive,inactive,inactive,inactive,inactive,inactive,inactive,inactive,inactive,inactive,inactive,inactive,inactive,inactive,,,
CCN(CC)CC#CCOC(=O)C(O)(c1ccccc1)C1CCCCC1 (centres undefined),,,inactive,inactive,inactive,,inactive,inactive,inactive,inactive,inactive,inactive,inactive,inactive,,inactive,inactive,,inactive
CCCCCCCCCC[N+](C)(CCCCCCCCCC)CCC[Si](OC)(OC)OC,,48.6 µM (active),inactive,inactive,inactive,inactive,,inactive,inactive,inactive,inactive,inactive,inactive,48.6 µM (active),54.5 µM (active),inactive,,,
CCC(=O)OC(OP(=O)(CCCCc1ccccc1)CC(=O)N1C[C@H](C2CCCCC2)C[C@H]1C(=O)O)C(C)C (some centres undefined),inactive,,,inactive,inactive,inactive,inactive,inactive,inactive,inactive,inactive,inactive,,inactive,inactive,inactive,inactive,inactive,
O=C1c2ccccc2-c2n[nH]c3cccc1c23,inactive,,inactive,inactive,12.6 µM [fluorescent] (active),inactive,inactive,14.1 µM (active),inactive,inactive,inactive,12.6 µM [fluorescent] (active),,inactive,inactive,14.1 µM [fluorescent] (active),,0.784 µM (active),
COc1ccc2ccccc2c1,,,inactive,inactive,inactive,inactive,inactive,inactive,,inactive,inactive,inactive,inactive,,,,,,
COC1[C@@H](O[C@@H]2O[C@H](C)[C@@H](O[C@H]3C[C@@](C)(O)[C@H](OC(=O)CC(C)C)[C@H](C)O3)[C@H](N(C)C)[C@H]2O)[C@@H](CC=O)C[C@@H](C)[C@@H](O)/C=C/C=C/C[C@@H](C)OC(=O)C[C@H]1OC(C)=O (some centres undefined),inactive,,inactive,inactive,inactive,inactive,inactive,inactive,,inactive,inactive,inactive,inactive,inactive,inactive,inactive,inactive,inactive,inactive
